Measurements from PubChem BioAssay (NCI).
Compounds without any hit were thinned out: in the full panel of roughly 83,000, 20% have a hit.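 Values shown are percent growth following 48 h exposure of cells in 96-well plates to a single concentration of compound; below 10 was considered active.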 Activity calls are given as the source filed them.

What was measured:
Experiment in all cases: NCI-60 one-dose screen, 48 h (100 = growth as untreated, 0 = no growth, -100 = all killed)
SR leukemia = conditions: 10 µM unless noted
RPMI-8226 leukemia = conditions: 10 µM unless noted
OVCAR-8 ovarian = conditions: 10 µM unless noted
OVCAR-5 ovarian = conditions: 10 µM unless noted
OVCAR-4 ovarian = conditions: 10 µM unless noted
IGROV1 ovarian = conditions: 10 µM unless noted
OVCAR-3 ovarian = conditions: 10 µM unless noted
HS 578T breast = conditions: 10 µM
NCI/ADR-RES ovarian = conditions: 10 µM unless noted
T-47D breast = conditions: 10 µM unless noted
MDA-MB-435 melanoma = conditions: 10 µM unless noted
SW-620 colon = conditions: 10 µM unless noted
MCF7 breast = conditions: 10 µM unless noted
HCT-116 colon = conditions: 10 µM unless noted
HCC-2998 colon = conditions: 10 µM
KM12 colon = conditions: 10 µM unless noted
SK-OV-3 ovarian = conditions: 10 µM unless noted
BT-549 breast = conditions: 10 µM unless noted

Measured: growth

CCN(CC)c1cc2oc3cc(N)cc(=N)c-3nc2cc1C
inactive: SR leukemia 30.4% | RPMI-8226 leukemia 43.4% | OVCAR-5 ovarian 32.3% | IGROV1 ovarian 50.9% | OVCAR-3 ovarian 24.7% | HS 578T breast 37.4% | T-47D breast 39% | SW-620 colon 24.1% | HCC-2998 colon 100% | KM12 colon 40.2%
active: OVCAR-8 ovarian 2.1% | OVCAR-4 ovarian -6.55% | NCI/ADR-RES ovarian 1.37% | MDA-MB-435 melanoma -64.8% | MCF7 breast 1.63% | HCT-116 colon -12.2%

COc1cnc2c(c1)C(=O)c1c-2n(CCCn2ccnc2)c(=O)c2cc(Cl)ccc12
inactive: OVCAR-8 ovarian 17.4% | OVCAR-4 ovarian 40.4% | IGROV1 ovarian 35.2% | HS 578T breast 75.1% | BT-549 breast 13.2% | MDA-MB-435 melanoma 11% | SW-620 colon 20.1% | HCC-2998 colon 31.6%
active: SR leukemia -10.3% | RPMI-8226 leukemia -15.3% | SK-OV-3 ovarian -28% | OVCAR-3 ovarian -8.34% | NCI/ADR-RES ovarian 4.79% | T-47D breast -1.88% | MCF7 breast 7.47% | HCT-116 colon -20.7% | KM12 colon 9.84%

Cc1ccc(-c2nc3ccc(Cl)cn3c2NC2CCCCC2)o1
inactive: SR leukemia 54.3% | RPMI-8226 leukemia 51.1% | OVCAR-8 ovarian 92.7% | OVCAR-4 ovarian 71% | SK-OV-3 ovarian 72.1% | IGROV1 ovarian 62.1% | OVCAR-3 ovarian 89.7% | HS 578T breast 88.2% | NCI/ADR-RES ovarian 86.2% | T-47D breast 58.1% | BT-549 breast 105% | MDA-MB-435 melanoma 97.2% | SW-620 colon 82.9% | MCF7 breast 72.1% | HCT-116 colon 56.1% | HCC-2998 colon 102% | KM12 colon 89.2%

Cc1cn(-c2cc(NC(=O)c3ccc(C)c(Nc4nccc(-c5cccnc5)n4)c3)cc(C(F)(F)F)c2)cn1
active: SR leukemia 8.24% | IGROV1 ovarian -44.4% | MDA-MB-435 melanoma -11.9%
inactive: RPMI-8226 leukemia 37.9% | OVCAR-8 ovarian 42.6% | OVCAR-5 ovarian 57% | OVCAR-4 ovarian 51.8% | OVCAR-3 ovarian 92.6% | T-47D breast 45.6% | BT-549 breast 24.2% | SW-620 colon 60% | MCF7 breast 12.8% | HCT-116 colon 42.6% | HCC-2998 colon 63.8% | KM12 colon 30%

COc1ccc2c(c1)cn1c3ccc(O)cc3nc(N)c21
active: SR leukemia 3.65% | NCI/ADR-RES ovarian -0.794% | MDA-MB-435 melanoma -16.6%
inactive: RPMI-8226 leukemia 25.4% | OVCAR-8 ovarian 28.1% | OVCAR-5 ovarian 38.3% | OVCAR-4 ovarian 37.7% | IGROV1 ovarian 17.4% | OVCAR-3 ovarian 43% | T-47D breast 37.3% | SW-620 colon 26.8% | MCF7 breast 17.2% | HCT-116 colon 18% | HCC-2998 colon 22.5% | KM12 colon 27.1%

CCCCOc1nc2cc(Cl)ccc2cc1/C=C/c1cc(/C=C/c2cc3ccc(Cl)cc3nc2OCCCC)n(-c2ccccc2)n1
inactive: SR leukemia 73% | RPMI-8226 leukemia 111% | OVCAR-8 ovarian 77.8% | OVCAR-5 ovarian 107% | OVCAR-4 ovarian 111% | IGROV1 ovarian 89.3% | OVCAR-3 ovarian 103% | NCI/ADR-RES ovarian 93.2% | T-47D breast 65.7% | BT-549 breast 89.3% | MDA-MB-435 melanoma 112% | SW-620 colon 105% | MCF7 breast 94.5% | HCT-116 colon 85.3% | HCC-2998 colon 102% | KM12 colon 94.9%

CCCCCCCC(=O)SCC/C=C/[C@@H]1CC(=O)NCc2nc(co2)C2=N[C@@](C)(CS2)C(=O)N[C@@H](C(C)C)C(=O)O1
inactive: SR leukemia 10.7% | OVCAR-4 ovarian 12.2% | BT-549 breast 13.2% | MCF7 breast 14.9%
active: RPMI-8226 leukemia 3.09% | OVCAR-8 ovarian 0.95% | SK-OV-3 ovarian -12.7% | IGROV1 ovarian -23.2% | OVCAR-3 ovarian -45.6% | HS 578T breast 4.63% | NCI/ADR-RES ovarian 5.57% | T-47D breast -5.12% | MDA-MB-435 melanoma -31.8% | SW-620 colon -29.2% | HCT-116 colon -63.2% | HCC-2998 colon -68.8% | KM12 colon 1.36%

CN(N)c1nc2sc3c(c2c(=O)[nH]1)CCCC3
inactive: SR leukemia 104% | RPMI-8226 leukemia 103% | OVCAR-8 ovarian 102% | OVCAR-4 ovarian 103% | SK-OV-3 ovarian 82.7% | IGROV1 ovarian 90.1% | OVCAR-3 ovarian 99.7% | HS 578T breast 94.6% | NCI/ADR-RES ovarian 104% | T-47D breast 76.6% | BT-549 breast 91.2% | MDA-MB-435 melanoma 97.1% | SW-620 colon 101% | MCF7 breast 83.4% | HCT-116 colon 94.9% | HCC-2998 colon 96% | KM12 colon 95.7%

CC(C)(C)C(=O)OCOP(=O)(OCOC(=O)C(C)(C)C)C1CCCN(OC(=O)c2ccccc2)C1=O (stereo not given)
inactive: OVCAR-5 ovarian 65.5% | OVCAR-4 ovarian 31.9% | T-47D breast 13.8% | MDA-MB-435 melanoma 45.2% | SW-620 colon 45.1% | HCT-116 colon 13% | HCC-2998 colon 25.2%
active: SR leukemia 7.15% | RPMI-8226 leukemia -30.8% | OVCAR-8 ovarian 7.36% | IGROV1 ovarian 5.28% | OVCAR-3 ovarian 7.34% | NCI/ADR-RES ovarian 3.76% | BT-549 breast 7.84% | MCF7 breast 0.983% | KM12 colon 5.57%

COc1ccc2c(CCc3ccc(Cl)cc3)c3[n+](cc2c1OC)CCc1cc2c(cc1-3)OCO2
active: MDA-MB-435 melanoma 1.77%
inactive: SR leukemia 33.8% | RPMI-8226 leukemia 20.7% | OVCAR-8 ovarian 51% | OVCAR-4 ovarian 24.4% | SK-OV-3 ovarian 75.2% | IGROV1 ovarian 40.8% | OVCAR-3 ovarian 44.2% | HS 578T breast 79.6% | T-47D breast 24.9% | BT-549 breast 18.5% | SW-620 colon 73.2% | MCF7 breast 60.4% | HCT-116 colon 36.5% | HCC-2998 colon 36.2%

CCCCCc1ccc(C)cc1OC(=O)CCl
inactive: SR leukemia 109% | RPMI-8226 leukemia 98.5% | OVCAR-8 ovarian 89.1% | OVCAR-5 ovarian 101% | OVCAR-4 ovarian 109% | IGROV1 ovarian 103% | OVCAR-3 ovarian 122% | HS 578T breast 116% | NCI/ADR-RES ovarian 111% | T-47D breast 102% | MDA-MB-435 melanoma 117% | SW-620 colon 103% | MCF7 breast 98% | HCT-116 colon 109% | HCC-2998 colon 109% | KM12 colon 106%

Cc1nc(Nc2n[nH]c3c2CN(C(=O)N[C@H](CN(C)C)c2ccccc2)C3(C)C)c2sccc2n1
active: SR leukemia -12.1% | RPMI-8226 leukemia -35.2% | OVCAR-8 ovarian -26.3% | OVCAR-5 ovarian -2.55% | OVCAR-4 ovarian -12% | IGROV1 ovarian -17.9% | OVCAR-3 ovarian 8.31% | T-47D breast -25.2% | BT-549 breast -42.5% | MDA-MB-435 melanoma -66.2% | SW-620 colon 1.22% | MCF7 breast -3.74% | HCT-116 colon -9.97% | HCC-2998 colon -55.1% | KM12 colon -12.7%

Cn1ccnc1C(=O)/C=C/c1ccc(CC(=O)Nc2ccc(C(F)(F)F)cc2)cc1
active: SR leukemia 1.17% | RPMI-8226 leukemia 3.07% | OVCAR-8 ovarian -25.8% | IGROV1 ovarian 9.94% | OVCAR-3 ovarian 9.48% | NCI/ADR-RES ovarian 6.64% | T-47D breast 3.52% | BT-549 breast 3.71% | SW-620 colon 7.25% | MCF7 breast 8.41% | HCT-116 colon 6.67% | HCC-2998 colon 0.221% | KM12 colon 4.24%
inactive: OVCAR-5 ovarian 22.9% | OVCAR-4 ovarian 43.1% | MDA-MB-435 melanoma 30.6%

Nc1c2c(c(O)c3c1=C(CO)C=N3)=NCCS2=O (stereo not given)
inactive: RPMI-8226 leukemia 20.7% | SK-OV-3 ovarian 77%
active: SR leukemia 3.82% | OVCAR-8 ovarian -18.8% | OVCAR-4 ovarian -96.7% | IGROV1 ovarian -15.2% | OVCAR-3 ovarian -51.5% | HS 578T breast 1.72% | NCI/ADR-RES ovarian 0.866% | T-47D breast -42.6% | BT-549 breast -74.4% | MDA-MB-435 melanoma -82.7% | SW-620 colon -18% | MCF7 breast -50.6% | HCT-116 colon -49.3% | HCC-2998 colon -87.8% | KM12 colon -27.7%
